Assay results published in PubChem BioAssay (EPA / NIEHS).
The source made the active and inactive calls. Rule for the calls: active = hit-call score of the fitted dose curve at least 0.9, where 1 is the maximum; inactive = score below 0.9.

These molecules were tested on Cytochrome P450 2C19 (Homo sapiens) (UniProt P33261) (assay: LTEA_HepaRG_CYP2C19: Life Technologies and Expression Analysis (LTEA) Assay for CYP2C19 using HepaRG (AID 2283482)). Conditions: mRNA level, 48 h; actives raise or lower the signal.
Experimental: LTEA_HepaRG is a cell based, multiplexed-readout assay that uses HepaRG, a human liver cell line, with measurements taken at 48 hours after chemical dosing on a 96-well plate.LTEA_HepaRG_CYP2C19 is one of 102 assay component(s) measured in the LTEA HepaRG cell culture assay. It is a marker of NR mediated metabolism.Data from the assay component LTEA_HepaRG_CYP2C19 was analyzed into 1 endpoint. This assay endpoint, LTEA_HepaRG_CYP2C19, was analyzed with bidirectional fitting relative to DMSO as the negative control and baseline of activity. Using a type of inducible reporter, measures of mRNA induction for gain or loss-of-signal activity can be used to understand regulation of transcription factor activity. To generalize the intended target to other relatable targets, this assay endpoint is annotated to the cyp intended target family, where the subfamily is xenobiotic metabolism.
A total of 1060 chemcials from the ToxCast library were tested in eight-point concentration-response experiments. Cell culture and cytotoxicity assays were conducted at Thermo Fisher Scientific's Custom Services facility (Madison, WI). A single lot of human HepaRG cells (Thermo Fisher Scientific, Frederick, MD) was used for the cell culture experiments. 96-well format collagen type I coated plates of human HepaRG cells were prepared using established methods. Briefly, cryopreserved HepaRG cells were thawed, plated at a density of approximately 100,000 cells/well in HepaRG Thaw, Plate, and General Purpose media (HPRG770, Thermo Fisher Scientific), and incubated for 48 hours. 0.5% DMSO was selected as vehicle control to balance the requisite need of DMSO in HepaRG cultures to maintain differentiation (for example, baseline metabolism, proportions of hepatocytes vs. cholangiocytes), while enabling further hepatic receptor pathway activation (for example, PXR and CAR) in response to chemical exposure. 48 hours after plating, the culture medium was replaced with HepaRG Serum-Free Incudtion Media. Cells were exposed to each test chemical in duplicate and maintained in CO2 incubators for another 48 hours. Chemical plates were thawed to room temperature and 200x concentrations of treatment groups were prepared. 8-point conentration-reponse curves were made with the highest exposure at 100 uM, followed by half-log dilutions, all in 0.5% DMSO. Each test plate contained variouse controls, induction positive controls (1mM phenobarbital), cytotoxicity positive controls ([…] aflatoxin B1), vehicle controls (0.5% DMSO), and total lysis controls (0.5% DMSO). Cell morphology images were taken using an Essen IncuCyte FLR automated microscope, with six 96-well plates imaged in about 24 minutes. Images were captured and exported and JPEG files. Spent culture media was transfered to black-well plates for the LDH assay, and remaining media was sorted at -80 C for later use. Cells were treated with RLT buffer and frozen until shipped for gene expression analysis. Total RNA was isolated from the cell suspension in 75 uL of Buffer RLT (Qiagen, Germantown, MD 20874) by Quintiles/Expression Analysis (Durham, NC) using a custom isolation procedure. Total RNA from each plate well was transferred to a preamplification plate. Fluidigm's 96.96 Dynamic ArrayTM (Fluidigm, Amsterdam, the Netherlands) technology was used for gene expression analyses by quantitative reverse transcription polymerase chain reaction (qRT-PCR, performed by Quintiles/Expression Analysis, Durham, NC)89. Standard TaqManTM Assays (Applied Biosystems/ThermoFisher Scientific, Foster City, CA) were used to assess the expression of 93 genes selected based on their selectivity and sensitivity to important hepatic receptors known to be modulated by environmental chemicals; importance in human hepatocyte functionality; and hepatotoxicity. […]

Chain of Cytochrome P450 2C19 (Homo sapiens) (P33261 whole entry, looked up): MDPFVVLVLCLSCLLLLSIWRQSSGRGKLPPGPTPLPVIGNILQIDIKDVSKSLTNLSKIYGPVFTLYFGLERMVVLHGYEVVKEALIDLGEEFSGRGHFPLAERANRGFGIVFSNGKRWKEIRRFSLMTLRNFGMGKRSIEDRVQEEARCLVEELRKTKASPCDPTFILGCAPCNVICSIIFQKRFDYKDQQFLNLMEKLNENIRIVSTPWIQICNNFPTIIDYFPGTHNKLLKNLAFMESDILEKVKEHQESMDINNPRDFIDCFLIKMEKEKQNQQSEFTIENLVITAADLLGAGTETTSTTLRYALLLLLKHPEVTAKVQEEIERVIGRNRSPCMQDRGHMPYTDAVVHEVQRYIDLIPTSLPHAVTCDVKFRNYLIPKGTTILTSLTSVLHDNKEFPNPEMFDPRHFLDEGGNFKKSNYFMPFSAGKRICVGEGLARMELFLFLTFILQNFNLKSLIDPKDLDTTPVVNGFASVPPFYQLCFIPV

Row | Compound | outcome | AC50
1 | C=CN1CCCC1=O | inactive | 
2 | CCCCC(CC)C(=O)OCCOCCOCCOC(=O)C(CC)CCCC (stereo not given) | inactive | 
3 | CCN(CC)C(=S)SSC(=S)N(CC)CC | inactive | 
4 | Cc1ncc([C@@H](CCCCCCc2ccc3c(n2)NCCC3)CC(=O)O)cn1 | inactive | 
5 | O=S(=O)(O)c1ccc(N=Nc2c(O)ccc3cc(S(=O)(=O)O)ccc23)cc1 | inactive | 
6 | CC(C)c1nnc2ccc(-c3ocnc3-c3cc(F)ccc3F)cn12 |  | 91.6 µM (active)
7 | CCCCN1C(=O)[C@@H]([C@H](O)C2CCCCC2)NC(=O)C12CCN(Cc1ccc(Oc3ccc(C(=O)O)cc3)cc1)CC2 |  | 2.02 µM (active)
8 | OC[C@H]1O[C@@](CO)(O[C@H]2O[C@H](CO)[C@@H](O)[C@H](O)[C@H]2O)[C@@H](O)[C@@H]1O | inactive | 
9 | COCc1nnc(-c2ccc[n+]([O-])c2)n1-c1c(Cl)c(Cl)cc2[nH]c(=O)c(=O)[nH]c12 | inactive | 
10 | Cc1nc(-c2ccccn2)ncc1C(=O)Nn1cc(C)c2cc(F)ccc21 |  | 1.02 µM (active)
11 | OCCNCCO |  | 50 µM (active)
12 | CC(C)C(=O)Nc1ccc([N+](=O)[O-])c(C(F)(F)F)c1 |  | 77.3 µM (active)
13 | CCCCCCOC(=O)CC(CC(=O)OCCCCCC)(OC(=O)CCC)C(=O)OCCCCCC | inactive | 
14 | O=C1CN(N=Cc2ccc([N+](=O)[O-])o2)C(=O)N1 | inactive | 
15 | CCCCCCCCN(C)C | inactive | 
16 | C[C@@H](Oc1ccc(CNC(=O)c2cccnc2Oc2ccc3c(c2)OCO3)c(F)c1)C(=O)O | inactive | 
17 | OCc1ccccc1 | inactive | 
18 | NC(=O)N1c2ccccc2C=Cc2ccccc21 |  | 15.9 µM (active)
19 | CC(C)CCCCCCOC(=O)C1CCCCC1C(=O)OCCCCCCC(C)C (stereo not given) | inactive | 
20 | CCCC(CCC)C(=O)O | inactive | 

Row | Compound | outcome | AC50
21 | CNC(C)=O | inactive | 
22 | NNC(=O)c1ccncc1 | inactive | 
23 | NC(N)=O | inactive | 
24 | C=CCc1cc(S(=O)(=O)c2ccc(O)c(CC=C)c2)ccc1O |  | 95.4 µM (active)
25 | Cc1nccn1-c1ccc(Sc2cccc(C3(C(N)=O)CCOCC3)c2)cc1 |  | 10.7 µM (active)
26 | NC(=O)N(O)[C@@H]1COc2cc(OCc3ccccc3)ccc21 | inactive | 
27 | CCCCCCCC/C=C\CCCCCCCC(=O)OC[C@@H](O)[C@H]1OC[C@H](O)[C@H]1O | inactive | 
28 | c1ccc2cc3ccccc3cc2c1 | inactive | 
29 | c1ccc(C(O[C@@H]2CCCN(CCc3ccc4c(c3)OCO4)C2)c2ccccc2)cc1 |  | 79 µM (active)
30 | CCCCCCCCCCCCCCO | inactive | 
31 | O=S1(=O)CCCO1 | inactive | 
32 | OC(CCl)CCl | inactive | 
33 | Cn1cc[nH]c1=S | inactive | 
34 | O=C(O)c1cccc(C(=O)O)c1 | inactive | 
35 | CCn1nc(C)c2c1C(=O)NCC(c1ccc(O)cc1)=N2 | inactive | 
36 | CCOc1ccc2[nH]cc(C(=O)NCc3ccccc3)c(=O)c2n1 | inactive | 
37 | CCOC(N)=O | inactive | 
38 | CCc1cccc(CC)c1N | inactive | 
39 | O=C(O)c1ccc2c(c1)nc(C(=O)NC1CCN(C3CC3)CC1)n2Cc1cc(-c2ccc(Cl)s2)on1 | inactive | 
40 | CC(C)CC(C)O (stereo not given) | inactive | 
